Assay in all cases: log2 ratio of Biotin-Ahx-Ub-VS probe labelling (fragment/DMSO); higher = less target engagement (more negative = stronger competition), active = hit call of the paper (q ≤ 0.05, log2 ratio ≤ -1)
Common to all, as to settings: compound concentration: 200 uM; treatment time: 3 h

One assay deals with T1, OTUD6B (UniProt Q8N6M0).
T1 sequence (whole entry): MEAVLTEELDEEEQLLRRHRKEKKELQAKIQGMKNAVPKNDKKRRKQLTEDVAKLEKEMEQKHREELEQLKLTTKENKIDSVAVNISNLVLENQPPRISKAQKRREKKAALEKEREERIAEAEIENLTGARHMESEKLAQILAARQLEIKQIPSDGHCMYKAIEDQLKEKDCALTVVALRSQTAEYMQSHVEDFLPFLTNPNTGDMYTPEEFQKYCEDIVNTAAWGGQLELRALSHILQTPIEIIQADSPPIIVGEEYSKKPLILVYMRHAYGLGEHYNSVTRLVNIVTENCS
An outline of the steps: (§1)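 HEK293T lysate in Tris/CHAPS/IGEPAL buffer with protease inhibitors (495 µg per sample) was given fragment at 200 µM or vehicle for 3 h, in triplicate. It then received Biotin-Ahx-Ub-VS at 0.5 µM final for 1 h. Labelled DUBs were NeutrAvidin-enriched, digested with LysC and trypsin, and run by diaPASEF LC-MS/MS. Values are average log2 fragment/vehicle ratios by unpaired t-test on global-median-normalised Spectronaut quantities of proteins with ≥2 unique peptides.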

The next assay has as its target T2, OTUD7B (UniProt Q6GQQ9).
T2 sequence (whole entry): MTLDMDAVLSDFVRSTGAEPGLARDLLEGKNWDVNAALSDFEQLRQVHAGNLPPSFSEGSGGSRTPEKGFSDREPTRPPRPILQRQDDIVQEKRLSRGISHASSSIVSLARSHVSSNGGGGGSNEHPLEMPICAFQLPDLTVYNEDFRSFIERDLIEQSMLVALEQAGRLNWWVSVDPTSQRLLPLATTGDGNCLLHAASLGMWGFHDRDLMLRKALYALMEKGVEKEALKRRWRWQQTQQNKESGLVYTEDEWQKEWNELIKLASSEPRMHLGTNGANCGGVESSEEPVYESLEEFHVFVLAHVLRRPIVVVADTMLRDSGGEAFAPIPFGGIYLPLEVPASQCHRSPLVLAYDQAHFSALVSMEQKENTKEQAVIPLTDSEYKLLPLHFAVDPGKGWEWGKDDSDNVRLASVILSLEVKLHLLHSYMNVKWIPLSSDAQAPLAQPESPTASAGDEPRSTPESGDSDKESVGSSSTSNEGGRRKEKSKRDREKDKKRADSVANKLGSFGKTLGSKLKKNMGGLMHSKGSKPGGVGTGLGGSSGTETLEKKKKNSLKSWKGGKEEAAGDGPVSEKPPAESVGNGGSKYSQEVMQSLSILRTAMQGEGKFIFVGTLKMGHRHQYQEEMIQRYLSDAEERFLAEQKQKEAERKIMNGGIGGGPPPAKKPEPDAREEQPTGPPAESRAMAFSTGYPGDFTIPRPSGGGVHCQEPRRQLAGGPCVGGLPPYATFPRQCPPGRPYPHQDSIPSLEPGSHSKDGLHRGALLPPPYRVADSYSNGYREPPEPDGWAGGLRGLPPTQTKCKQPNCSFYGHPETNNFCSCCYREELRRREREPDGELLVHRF
The gist of the method:
as §1

The next assay has as its target PRPF8 (UniProt Q6P2Q9). The gist of the method:
as §1

A further assay concerns the target T3, PSMD7 (UniProt P51665).
T3 sequence (whole entry): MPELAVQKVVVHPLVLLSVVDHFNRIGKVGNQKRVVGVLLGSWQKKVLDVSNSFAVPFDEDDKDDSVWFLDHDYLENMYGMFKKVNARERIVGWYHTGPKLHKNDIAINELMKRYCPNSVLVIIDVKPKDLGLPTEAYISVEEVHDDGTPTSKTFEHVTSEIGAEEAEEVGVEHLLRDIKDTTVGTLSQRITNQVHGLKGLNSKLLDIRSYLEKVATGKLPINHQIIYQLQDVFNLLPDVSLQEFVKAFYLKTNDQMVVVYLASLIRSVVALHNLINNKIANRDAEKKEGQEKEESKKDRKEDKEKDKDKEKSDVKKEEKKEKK
The gist of the method:
as §1

The target of another assay is UCHL1 (UniProt P09936). An outline of the steps:
as §1

The next assay concerns the target T4, UCHL3 (UniProt P15374).
T4 sequence (whole entry): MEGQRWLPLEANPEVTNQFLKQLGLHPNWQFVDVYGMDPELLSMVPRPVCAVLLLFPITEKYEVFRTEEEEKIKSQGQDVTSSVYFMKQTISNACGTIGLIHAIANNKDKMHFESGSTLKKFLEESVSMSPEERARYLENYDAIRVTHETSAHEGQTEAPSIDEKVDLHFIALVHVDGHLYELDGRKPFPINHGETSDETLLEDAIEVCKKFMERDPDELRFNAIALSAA
An outline of the steps:
as §1

Another assay deals with T5, UCHL5 (UniProt Q9Y5K5).
T5 sequence (whole entry): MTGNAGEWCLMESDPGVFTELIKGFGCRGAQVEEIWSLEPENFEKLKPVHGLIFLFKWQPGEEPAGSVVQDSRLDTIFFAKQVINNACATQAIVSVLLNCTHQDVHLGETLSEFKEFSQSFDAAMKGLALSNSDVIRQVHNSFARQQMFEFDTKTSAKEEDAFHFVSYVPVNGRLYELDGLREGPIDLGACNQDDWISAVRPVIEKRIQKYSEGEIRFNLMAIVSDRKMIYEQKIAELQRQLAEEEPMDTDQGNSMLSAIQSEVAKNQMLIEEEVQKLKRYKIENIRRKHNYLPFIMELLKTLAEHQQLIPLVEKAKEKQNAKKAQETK
The gist of the method: as §1

The next assay addresses USP10 (UniProt Q14694). The gist of the method:
as §1

The next assay concerns the target T6, USP15 (UniProt Q9Y4E8).
T6 sequence (whole entry): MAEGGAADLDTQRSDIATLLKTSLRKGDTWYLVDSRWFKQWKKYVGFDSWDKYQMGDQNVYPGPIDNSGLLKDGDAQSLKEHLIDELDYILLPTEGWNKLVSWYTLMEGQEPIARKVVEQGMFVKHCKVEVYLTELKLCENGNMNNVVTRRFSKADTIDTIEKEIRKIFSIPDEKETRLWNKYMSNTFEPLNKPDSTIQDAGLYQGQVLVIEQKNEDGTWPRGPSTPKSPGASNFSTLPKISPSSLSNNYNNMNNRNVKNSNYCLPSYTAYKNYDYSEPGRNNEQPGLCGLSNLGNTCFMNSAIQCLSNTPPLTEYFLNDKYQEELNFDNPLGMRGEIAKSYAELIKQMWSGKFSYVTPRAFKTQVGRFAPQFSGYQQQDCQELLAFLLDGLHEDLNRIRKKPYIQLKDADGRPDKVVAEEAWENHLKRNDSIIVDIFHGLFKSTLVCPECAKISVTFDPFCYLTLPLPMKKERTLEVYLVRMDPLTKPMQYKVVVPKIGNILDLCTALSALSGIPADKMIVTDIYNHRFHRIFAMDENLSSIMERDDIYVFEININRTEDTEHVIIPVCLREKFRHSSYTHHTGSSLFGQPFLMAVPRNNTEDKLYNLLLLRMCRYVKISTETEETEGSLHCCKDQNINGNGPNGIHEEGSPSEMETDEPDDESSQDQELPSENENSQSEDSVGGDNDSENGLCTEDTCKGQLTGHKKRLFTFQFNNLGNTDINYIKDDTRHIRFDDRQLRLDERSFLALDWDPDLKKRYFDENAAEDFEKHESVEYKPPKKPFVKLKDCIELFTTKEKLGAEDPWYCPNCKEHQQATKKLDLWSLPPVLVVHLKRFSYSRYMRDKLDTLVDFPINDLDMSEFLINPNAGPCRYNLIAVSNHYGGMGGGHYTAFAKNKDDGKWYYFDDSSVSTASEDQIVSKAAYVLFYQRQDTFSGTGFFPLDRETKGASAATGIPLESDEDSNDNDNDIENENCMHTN
The gist of the method:
as §1

The target of a further assay is USP16 (UniProt Q9Y5T5). The gist of the method:
as §1

Values without a mark were called inactive.

Sequence of UCHL1 (P09936 whole entry, looked up): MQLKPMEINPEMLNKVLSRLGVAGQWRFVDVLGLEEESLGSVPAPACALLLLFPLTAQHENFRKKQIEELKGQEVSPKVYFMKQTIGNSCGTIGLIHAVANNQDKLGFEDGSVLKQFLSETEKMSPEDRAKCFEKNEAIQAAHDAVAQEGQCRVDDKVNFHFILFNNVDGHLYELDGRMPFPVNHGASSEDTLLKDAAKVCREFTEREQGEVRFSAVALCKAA
Sequence of USP16 (Q9Y5T5 whole entry, looked up): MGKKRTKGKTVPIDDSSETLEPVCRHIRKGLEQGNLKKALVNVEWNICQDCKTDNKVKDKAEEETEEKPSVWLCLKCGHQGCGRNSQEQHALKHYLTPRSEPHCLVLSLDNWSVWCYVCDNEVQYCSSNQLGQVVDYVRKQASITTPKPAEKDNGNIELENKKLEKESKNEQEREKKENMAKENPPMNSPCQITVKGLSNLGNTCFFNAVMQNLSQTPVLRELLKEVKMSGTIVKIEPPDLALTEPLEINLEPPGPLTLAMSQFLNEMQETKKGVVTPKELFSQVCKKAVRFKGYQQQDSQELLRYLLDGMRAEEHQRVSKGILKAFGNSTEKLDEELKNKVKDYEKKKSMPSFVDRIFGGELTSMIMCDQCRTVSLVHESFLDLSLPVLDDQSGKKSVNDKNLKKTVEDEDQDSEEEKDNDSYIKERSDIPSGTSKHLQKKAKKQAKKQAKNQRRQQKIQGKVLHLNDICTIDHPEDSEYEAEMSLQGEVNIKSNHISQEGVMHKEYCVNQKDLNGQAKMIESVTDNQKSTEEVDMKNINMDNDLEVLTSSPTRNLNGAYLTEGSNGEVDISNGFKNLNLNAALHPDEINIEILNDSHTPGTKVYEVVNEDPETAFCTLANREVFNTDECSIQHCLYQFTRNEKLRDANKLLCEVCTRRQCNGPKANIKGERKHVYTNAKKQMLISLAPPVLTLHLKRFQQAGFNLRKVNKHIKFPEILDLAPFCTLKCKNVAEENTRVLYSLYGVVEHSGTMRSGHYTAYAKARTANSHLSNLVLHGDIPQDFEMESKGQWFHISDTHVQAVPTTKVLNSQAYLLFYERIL
Sequence of USP10 (Q14694 whole entry): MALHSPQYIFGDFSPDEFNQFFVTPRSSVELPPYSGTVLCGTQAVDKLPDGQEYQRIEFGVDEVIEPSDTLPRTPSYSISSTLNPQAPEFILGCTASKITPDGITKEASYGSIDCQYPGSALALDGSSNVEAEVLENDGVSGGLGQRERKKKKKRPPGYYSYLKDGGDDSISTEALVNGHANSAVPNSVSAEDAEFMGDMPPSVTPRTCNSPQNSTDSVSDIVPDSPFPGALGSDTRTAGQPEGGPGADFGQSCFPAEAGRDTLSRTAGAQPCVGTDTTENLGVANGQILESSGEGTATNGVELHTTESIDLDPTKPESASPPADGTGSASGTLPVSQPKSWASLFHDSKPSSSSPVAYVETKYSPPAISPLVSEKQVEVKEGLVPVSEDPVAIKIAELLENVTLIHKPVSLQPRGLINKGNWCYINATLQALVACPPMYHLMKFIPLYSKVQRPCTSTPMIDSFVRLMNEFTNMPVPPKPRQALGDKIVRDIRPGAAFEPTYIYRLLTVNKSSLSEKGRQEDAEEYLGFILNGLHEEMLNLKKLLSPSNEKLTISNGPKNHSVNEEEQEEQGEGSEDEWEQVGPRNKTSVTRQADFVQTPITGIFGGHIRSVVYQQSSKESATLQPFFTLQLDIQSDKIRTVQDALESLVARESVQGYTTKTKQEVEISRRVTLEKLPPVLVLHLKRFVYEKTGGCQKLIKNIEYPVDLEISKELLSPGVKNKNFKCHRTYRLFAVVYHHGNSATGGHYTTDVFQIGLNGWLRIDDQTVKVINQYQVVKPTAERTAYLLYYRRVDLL

Consider `Cc1cccc(N(CCC#N)C(=O)CCl)c1C`, for which the “log2 ratio of Biotin-Ahx-Ub-VS probe labelling” value is 0.027 in the assay with OTUD6B; -1.2 (active) with OTUD7B; 0.241 with PRPF8; 0.0381 in the assay with PSMD7; -1.09 (active) with UCHL1; 0.389 with UCHL3. Further, the “log2 ratio of Biotin-Ahx-Ub-VS probe labelling” value in the assay with UCHL5 is -0.0436; with USP10 it was -0.0111; with USP15, -0.0542; in the assay with USP16, -0.0303.

The record behind these values is the supplement of paper PMC11732987, “Enantioselective OTUD7B fragment discovery through chemoproteomics screening and high-throughput optimisation” (Communications Chemistry, 2025).
